# AmpC detergent = blocks E. coli AmpC beta-lactamase in detergent assay. 370,000 tested, 0.041% active. AmpC hydrolysis of nitrocefin, absorbance 480 nm, 0.01% Triton. Potency, µM (top dose mostly 114 µM), for inactives: at the top dose activity change, negative = inhibition, actives largely listed as inhibitors. AID 485294;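 further: potency means the concentration at half of the fitted maximal effect; 0% = no-compound wells and -100% = no-enzyme wells; nearly all actives have a fitted effect of over 25% in size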
# Target sequence (P00811 whole entry, looked up): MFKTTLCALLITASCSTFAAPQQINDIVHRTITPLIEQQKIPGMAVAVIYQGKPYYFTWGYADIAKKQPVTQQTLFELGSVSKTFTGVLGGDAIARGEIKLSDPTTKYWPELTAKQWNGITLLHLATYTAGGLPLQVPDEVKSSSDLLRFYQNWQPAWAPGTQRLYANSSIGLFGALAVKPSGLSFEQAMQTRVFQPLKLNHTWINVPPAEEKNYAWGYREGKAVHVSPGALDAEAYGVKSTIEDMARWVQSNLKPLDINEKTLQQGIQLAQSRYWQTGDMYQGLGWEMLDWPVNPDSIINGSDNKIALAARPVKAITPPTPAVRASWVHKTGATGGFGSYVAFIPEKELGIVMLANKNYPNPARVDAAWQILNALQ
#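 AmpC (5.3 nM in the dispensed reagent) in 20 mM phosphate pH 7.0 with 0.01% (detergent screen) or 0.0001% Triton X-100 was preincubated with compounds for 15 min at room temperature. Nitrocefin was then added from an 800 uM solution, and hydrolysis was followed at 480 nm.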
# AmpC no deterg = inhibitors of E. coli AmpC beta-lactamase without detergent. AmpC nitrocefin hydrolysis, absorbance 480 nm, 0.0001% Triton. AID 485341. Potency, µM (highest dose often 57.1 µM), for inactives: at the highest dose activity change, negative = inhibition, most hits filed as inhibitors. 330,000 tested, 0.52% active. P00811;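 further: potency means the concentration at half of the fitted maximal effect; plate controls were no compound for no effect and no enzyme for full effect; nearly all actives have a fitted effect of over 20% in size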
#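 AmpC (5.3 nM in the dispensed reagent) in 20 mM phosphate pH 7.0 with 0.01% (detergent screen) or 0.0001% Triton X-100 was preincubated with compounds for 15 min at room temperature. Nitrocefin was then added from an 800 uM solution, and hydrolysis was followed at 480 nm.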
# HCV inh = blocks hepatitis C virus | 340,000 tested, 3.4% active | Huh7.5.1 HCVcc-Cre infection, luciferase reporter, 44 h | Potency, µM (series often up to 41.8 µM), inactives show at the highest dose activity change, negative = inhibition, hits mostly inhibitors; further: potency means the concentration at half of the fitted maximal effect
#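 Whole-lifecycle infectious HCVcc-Cre system; cells 1,000/well, compound then virus (~0.5 moi) added 4 h after plating, 44 h culture. Luciferase read 15 sec following 15 min substrate incubation, room temp.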
# HCMV inh = human cytomegalovirus inhibition; HFF cells, HCMV-luciferase reporter, 72 h; active compounds read low; activity change, negative = inhibition, % at 57.5 µM; 410,000 tested, 4.5% active; in the data active means activity change below about -60%; inconclusive means no clear call, values can overlap the other calls; inactive means above about -39%
#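 Screen run at 2 compound doses on HFFs infected with reporter HCMV, MOI 1 PFU/cell. Luciferase activity from cell lysates at 72 h post infection gave inhibition relative to buffer-only and Salinomycin wells.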
# FMDV antiviral = antivirals against foot and mouth disease virus; FMDV antiviral cell-based qHTS; Potency, µM (doses to about 57.9 µM), for inactives: at the highest dose activity change, negative = inhibition, actives largely listed as inhibitors; 410,000 tested, 1.2% active; AID 1159524; calls by dose curve; tested in HEK293T cells; further: read-out not given here; potency means the concentration at half of the fitted maximal effect; nearly all actives have a fitted effect of over 45% in size
# Active calls of the source: *; ? = inconclusive; / = no result shown; [ ] = dose if it differs, or a comment. Shown are actives, neighbours in structure and some others; about 7.3% of the full set was active somewhere. Unless noted, the call rests on the fitted dose curve; in most records, active means well fitted curve in the direction sought with a large enough effect; inconclusive means small, poorly fitted or top-dose-only effect, or another doubt; inactive means no such curve, though single readings can be large; an effect the other way counts as inactive or inconclusive. Unless noted, on the % scale 0 is the no-effect control and ±100 the full control effect.
SMILES,AmpC detergent,AmpC no deterg,HCV inh,HCMV inh,FMDV antiviral
CCCc1cc(=O)n2[nH]c(NC(=O)c3ccco3)nc2n1,0%,-14%,27%,49,1%
Clc1ccc(-n2cccc2CN2CCc3c([nH]c4ccccc34)C2c2ccccn2)nc1 (centres undefined),-4%,15%,-16%,-24,-13%
Clc1ccc(-c2c[n+](Cc3ccc(Cl)cc3Cl)c3n2CCCCC3)cc1,-2%,71%,-22%,-102*,-13%
CC(=O)c1cccc(NC(=O)C(C)OC(=O)C2CCC2)c1 (centres undefined),2%,-5%,7%,0,-19%
CCOc1ccc(C(=O)O/N=C(\N)c2ccccn2)cc1OCC,1%,9%,13µM*,42,26%
CC(C)[C@H](NC(=O)c1ccc([N+](=O)[O-])cc1Cl)C(=O)N1CCN(C/C=C/c2ccccc2)CC1,/,216%,14µM*,-20,?
O=C(NCc1ccc(Cl)s1)C1CCC(=O)N(CCc2cccc(F)c2)C1 (centres undefined),?,60%,16%,15,-5%
COc1ccc(/C=C/C(=O)c2ccoc2)cc1,-7%,-19%,16%,51,-2%
COc1ccc(NS(=O)(=O)c2cc(NC(=O)c3ccco3)ccc2N2CCCCC2)cc1,-7%,-11%,?,-76*,101%
CN(C)CCNc1cccc2sc3ccc(O)cc3c(=O)c12,/,/,/,-4,-16%
CCCC(=O)NC(c1ccc(N(C)C)cc1)c1ccc2cccnc2c1O (centres undefined),?,34%,3.2µM*,-98*,1%
O=C(Nc1ncccn1)C12CC3CC(CC(C3)C1)C2,1%,-12%,-5%,7,-4%
CSc1nc2ccc3nc(NC(=O)c4ccc(C)cc4)sc3c2s1,-15%,-105%,-9%,-8,-1%
CC1=C(C(=O)N2CCCCCC2)CC(CC(=O)NCCCCc2ccccc2)C(=O)N1CCC1=CCCCC1 (centres undefined),/,/,/,9,-13%
CCOC(=O)c1c(-c2ccc(OC)cc2)oc2ccc(O)cc12,-4%,-9%,?,3,-14%
CC1CCc2sc(C(=O)NNC(=S)NC3CC3)cc2C1 (centres undefined),3%,-29%,2%,33,39%
CC(C)(C)N1C(=O)[C@H]2[C@@H](c3ccc(Br)cc3)N3C(=O)N(c4ccc(Br)cc4)C(=O)[C@@]3(Cc3ccccc3)[C@H]2C1=O,-16%,10%,7.9µM*,/,-16%
COc1cc(OC)cc(C2=Cc3ccccc3C(CC(C)=O)N2c2ccc(-c3cncnc3)cc2)c1 (centres undefined),/,/,/,60,0%
COc1cc(=O)n2c(c1C(=O)NC(C)c1ccco1)CCN(Cc1ccccc1C(F)(F)F)CC2 (centres undefined),/,/,/,/,-10%
COc1ccc(-n2c(SCC(=O)N3CCC(C(=O)O)CC3)nc3ccccc3c2=O)cc1OC,-3%,-7%,13%,-23,-14%
CCCC(=O)NC(c1ccc(C(C)C)cc1)c1ccc2cccnc2c1O (centres undefined),?,-14%,1.8µM*,-98*,-16%
CC(=O)Oc1ccc(-c2ccc(C(=O)OCC(=O)c3c(N)n(C)c(=O)n(C)c3=O)cc2)cc1,/,74%,?,-62*,-15%
Cc1ccccc1C(=O)NCC(=O)N1CCN(C/C=C/c2ccccc2)CC1,/,33%,?,0,0%
Nc1c(C(=O)OC2CCCCC2)c2nc3ccccc3nc2n1CC1CCCO1 (centres undefined),-5%,24%,10µM*,-12,-16%
Cc1ccc(-n2ncc(C(=O)Nc3cc(Cl)ccc3C)c2C2CCNCC2)cc1C,0%,26%,-11%,-91*,-22%
N/C(=N\OC(=O)c1cccc(Cn2cc(C(F)(F)F)ccc2=O)c1)c1ccc(Cl)cc1,13%,-5%,-15%,-64*,?
Cc1nc(NC(=O)c2ccco2)sc1-c1csc(Nc2ccc(Cl)cc2)n1,-7%,-33%,2.5µM*,?,0%
CCOc1cc(CNCCSc2nnnn2C)cc(Br)c1OCc1ccccc1,-1%,201%,2.8µM*,41,?
COc1cccc(CNC(=O)CCCNC(=O)c2ccc(Cl)cc2)c1,-3%,30%,11%,4,-9%

# Assay outcomes as filed in PubChem.
